# GRP78 ERSR act – ER stress response induction in glioma; U87-MG GRP78 promoter luciferase reporter, 16 h; 420,000 tested, 0.02% active; AID 602332; Potency, µM, inactives show top-dose activation, hits mostly activators; note: series mostly up to about 76 µM; % of control where 0% means no effect; nearly all actives have a fitted effect of over 35% in size
#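 Stably transfected U87-MG glioma cells carrying a GRP78-based luciferase sensor; 16 h compound incubation. Luminescence end-point read 10 min after Bright-Glo addition at room temperature.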
# VDR inh – vitamin D3 receptor (human) inhibition | 400,000 tested, 0.93% active | P11473 | VDR-SRC2-3 peptide fluorescence polarization, 2 h | AID 504847 | Potency, µM, inactives show max response, negative = inhibition, hits mostly inhibitors; note: % is set by controls: 0 for no effect and ±100 for the full control effect
#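 VDR–SRC2-3 interaction, FP format. Cmpds 23 nl via pintool, brief spin, 2 h ambient incubation.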
# 12-LOX inh – blocks human arachidonate 12S-lipoxygenase. purified 12hLO, xylenol orange hydroperoxide absorbance. 580,000 tested, 1.1% active. Potency, µM (top dose mostly 108 µM), for inactives: at the highest dose activity change, negative = inhibition, most hits filed as inhibitors. AID 1671190; note: % is set by controls: 0 for no effect and ±100 for the full control effect
# Target sequence (P18054 whole entry, looked up): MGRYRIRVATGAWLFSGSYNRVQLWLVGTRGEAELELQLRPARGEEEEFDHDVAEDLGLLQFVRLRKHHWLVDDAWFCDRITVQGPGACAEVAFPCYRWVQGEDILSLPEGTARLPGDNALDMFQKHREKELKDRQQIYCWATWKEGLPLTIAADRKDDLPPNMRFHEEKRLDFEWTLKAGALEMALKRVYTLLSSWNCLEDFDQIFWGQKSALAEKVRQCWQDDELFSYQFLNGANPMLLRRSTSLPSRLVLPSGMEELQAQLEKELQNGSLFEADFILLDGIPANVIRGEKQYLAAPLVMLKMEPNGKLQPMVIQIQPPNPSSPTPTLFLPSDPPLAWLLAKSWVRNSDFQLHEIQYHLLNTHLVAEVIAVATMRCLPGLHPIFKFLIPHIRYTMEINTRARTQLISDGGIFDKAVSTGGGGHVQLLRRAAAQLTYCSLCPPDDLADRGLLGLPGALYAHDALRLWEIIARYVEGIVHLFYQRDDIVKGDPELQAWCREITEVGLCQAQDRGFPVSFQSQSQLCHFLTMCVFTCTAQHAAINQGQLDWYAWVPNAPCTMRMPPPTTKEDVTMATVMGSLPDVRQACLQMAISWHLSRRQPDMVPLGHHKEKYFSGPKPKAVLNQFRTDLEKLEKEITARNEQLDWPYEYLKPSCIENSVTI
#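 Hydroperoxide product was detected by ferrous iron/xylenol orange as the 573 to 405 nm absorbance ratio. Arachidonic acid at 40 uM (final) was turned over for 30 min at room temperature by 150 nM human 12hLO, pH 7.0 Hepes buffer, after 15 min compound preincubation.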
# Sfp inh – Sfp phosphopantetheinyl transferase inhibition | Q9F4F7 | Biochemical Sfp PPTase activity, qHTS | Potency, µM, for inactives: largest response in the series, negative = inhibition, actives largely listed as inhibitors | 310,000 tested, 3.5% active;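 note: the enzyme is Sfp with the accession as filed and its product quenches rhodamine fluorescence; 0% = enzyme reaction without inhibitor and -100% = no enzyme wells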
#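 Reaction rates are the 30-min fluorescence difference (ex 525, em 598 nm) in wells containing 15 nM Sfp, 5 uM rhodamine-CoA and 12.5 uM BHQ-2-YbbR at pH 7.6 with 10 mM MgCl2.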
# G9a block – blocks human histone lysine methyltransferase G9a; Q96KQ7; G9a H3K9 monomethylation, AlphaScreen, 2 h; Potency, µM (series often up to 102 µM), for inactives: at the highest dose activity, negative = inhibition, hits mostly inhibitors; 350,000 tested, 8.8% active; AID 504332; note: % is set by controls: 0 for no effect and ±100 for the full control effect; nearly all actives have a fitted effect of over 75% in size
#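 AlphaScreen detection with an anti-monomethyl H3K9 antibody quantified product after a 2 h room-temperature reaction containing 500 nM biotinylated H3K9 peptide, 20 µM SAM and 20 nM enzyme, which had been preincubated 15 min with compound.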
# An asterisk follows results filed as active; u = inconclusive; x = no result given; [ ] = remark or other dose. This excerpt belongs to a sample that is enriched for hits. Calls come from the whole dose curve; as a rule, active = well fitted curve in the direction sought with a large enough effect; inconclusive = small, poorly fitted or top-dose-only effect, or another doubt; inactive = no such curve, though single readings can be large; an effect the other way counts as inactive or inconclusive. Potency is the fitted concentration of half-maximal effect.
SMILES,GRP78 ERSR act,VDR inh,12-LOX inh,Sfp inh,G9a block
Cc1ccccc1Cc1sc(N)nc1C,x,x,14.1µM*,x,x
O=C(COC(=O)c1cc(S(=O)(=O)N2CCc3ccccc3C2)ccc1Cl)NCc1ccco1,16.4%,u,-9.2%,44.7µM*,39.8µM*
CN1CCN(C2=Nc3ccccc3Sc3ccc(Cl)cc32)CC1,2.4%,-4.5%,-2.6%,1.4%,-48.2%[59 µM]
OCCN1CCN(C(c2cccs2)c2ccc3cccnc3c2O)CC1 (stereo unspecified),x,x,x,15.8µM*,u
Cc1nc(C)c(C(=O)NNS(=O)(=O)c2ccc([N+](=O)[O-])cc2)s1,-5.6%,-6.0%,u,-5.3%,7.94µM*
CSc1ccc(Cl)c(C(=O)Oc2cccc(Cl)c2Cl)c1,x,x,-1.5%,x,x
O=[N+]([O-])c1ccc(CNc2ccc(Cl)cc2)s1,-2.6%,-8.2%,u,2.5%,44.7µM*
COCCN1CSC(=S)N(Cc2ccco2)C1,3.0%,89.1µM*,13.3%,31.6µM*,44.7µM*
O=C(NNc1cc(Cl)cc(Cl)c1)c1cccs1,-5.4%,-1.2%,u,-7.3%,28.2µM*
CCNC(=O)CCSc1nc(C)cc(C)n1,-3.2%,-19.6%,u,31.6µM*,3.55µM*
Cc1cc(=O)oc2cc(NC(=O)Cc3ccccc3F)ccc12,x,x,39.8µM*,x,x
CO[C@H]1/C=C/O[C@@]2(C)Oc3c(C)c(O)c4c(O)c(c(/C=N\N5CCN(C6CCCC6)CC5)c(O)c4c3C2=O)NC(=O)/C(C)=C\C=C\[C@H](C)[C@H](O)[C@@H](C)[C@@H](O)[C@@H](C)[C@H](OC(C)=O)[C@@H]1C,14.0%,11.2µM*,x,-19.1%,u
CCc1cccc(C)c1NC(=O)c1nn(-c2ccccc2)c(=O)c2ccccc12,x,x,34.2%,x,x
CCc1ccc(NC(=O)Cc2nc(-c3c[nH]c(C(=O)N4CCCC4)c3)cs2)cc1,x,x,-10.6%,x,x
COc1ccccc1N1CSC2=C(C#N)C(c3ccc(SC)cc3)CC(=O)N2C1 (stereo unspecified),-0.9%,22.4µM*,11.2µM*,3.55µM*,2.24µM*
CN(CC(=O)Nc1ccc(N2CCOCC2)cc1)C(=O)CCNC(=O)c1ccccc1Cl,-3.5%,1.8%,-8.2%,x,44.7µM*
CCCCn1c(N)c(N(CC)C(=O)CSCc2ccc(C)cc2)c(=O)[nH]c1=O,-1.5%,-23.8%,u,6.2%,x
CCNC(=S)Nc1ccc(OCc2nc3ccccc3s2)cc1,0.3%,70.8µM*,44.7µM*,20µM*,14.8%[0.501 µM]
N#Cc1ccc(Cc2cnc(NC(=O)c3ccc(Cl)o3)s2)c(C(F)(F)F)c1,x,x,4.4%,x,x
O=C(Cc1cccs1)OCC(=O)c1ccco1,-3.9%,17.4%,11.6%,-19.1%,50.1µM*
Nc1c2c(nc3ccc(Br)cc13)N(c1ccccc1)CC2,5.0%,-10.2%,u,17.8µM*,u
O=c1[nH]c2ccc(-c3csc(Nc4ccc(Cl)cc4)n3)cc2o1,x,x,-86.5%,x,x
CC(C)=CCCC(C)CC=O (stereo unspecified),x,x,5.6%[176 µM],x,x
CCN1CCN(CCNC(=O)Cc2cccn2-c2ccc(C)cc2)CC1,x,x,-14.0%,x,x
O=C(NNS(=O)(=O)c1ccc(F)cc1)c1sccc1-n1cccc1,-2.9%,15.6%,-14.9%,17.4%,-5.4%
SMILES,GRP78 ERSR act,VDR inh,12-LOX inh,Sfp inh,G9a block
COC(=O)c1c(-c2cccs2)csc1NC(=O)c1cc(OC)cc(OC)c1,9.4%,u,-18.6%,x,2.82µM*
COC[C@@H]1CCCN1Cc1cn(-c2ccccc2C)nc1-c1ccc(OC)c(F)c1,x,x,50.0%,x,x
CC1Sc2ccc(C(=O)NNC(=O)CSc3cccc4cccnc34)cc2NC1=O (stereo unspecified),x,x,7.94µM*,x,x
O=C(N/N=C/c1cccnc1)c1ccc(O)cc1,1.8%,3.1%,73.2%,8.8%,3.5%
CCOc1cccc(COC(=O)c2cccc(S(=O)(=O)N3CCOCC3)c2)c1OC(F)F,x,x,-9.2%,x,x
O=C(/C=C/c1ccco1)Nc1ccccc1N1CCCCC1,0.8%,-10.4%,0.7%,-20.6%,50.1µM*
O=C(NC(=S)NCc1ccccc1)c1ccc2c(c1)OCO2,4.6%,-20.6%,15.8µM*,2.6%,u
Cc1nc(-n2nc(C)c(Cl)c2C)sc1C(=O)N1CCCC1,x,x,-8.5%,x,x

# Screening results deposited in PubChem by National Center for Advancing Translational Sciences (NCATS).
